# Assay results published in PubChem BioAssay.
# Activity calls are given as the source filed them. Unless noted, no rule for the calls is given here.
# Legend:
# [1] = tested on: Wnt5a (protein binding on small-molecule microarray); assay: Wnt5a binders on small-molecule microarray, primary screen, biophysical, 635/667 nm fluorescence (AID 1142); settings: 635 nm fluorescence, higher = more signal;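 also: fluorescence read at 667 nm with signal to noise per printed feature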
# [2] = cell viability in Huh7 cells, primary screen, cytotoxicity control for HCV replication inhibitor project, CellTiter-Glo luminescence, basal, 48 h (AID 1143); settings: Huh7 HCV replicon, higher = more signal, called active from +8 up or from −8 down;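 also: Huh7 hepatoma cells carrying a hepatitis C replication reporter with no stimulus; test concentration not given here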
# [3] = P. aeruginosa biofilm formation inhibitors, primary screen, PAO1 strain, BacTiter-Glo luminescence, LB-PBS (AID 1144); settings: 12 h, higher = more signal
# [4] = CREB reporter modulators without forskolin, primary screen, cell-based, PC12, CRE-LacZ reporter, unstimulated (AID 1145); settings: no forskolin, luminescence, 4.5 h, higher = more signal, called active from +8 up or from −8 down
# [5] = CREB reporter modulators under forskolin, primary screen, cell-based, PC12, CRE-LacZ reporter, forskolin-stimulated (AID 1146); settings: luminescence, 4.5 h, higher = more signal, called active from +8 up or from −8 down;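 also: PC12 cells with 6xCRE LacZ reporter stimulated by forskolin 10 µM; beta-galactosidase reporter signal reflecting CREB driven transcription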
# [6] = target: Streptavidin (Streptomyces avidinii) (UniProt P22629); assay: streptavidin binders on small-molecule microarray, primary screen, artefact control for SMM compound annotation, biophysical, 635/667 nm fluorescence (AID 1147); settings: streptavidin binding, higher = more signal;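 also: signal reflects streptavidin binding to arrayed compounds as a control protein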
# Chain of Streptavidin (Streptomyces avidinii) (P22629 whole entry, looked up): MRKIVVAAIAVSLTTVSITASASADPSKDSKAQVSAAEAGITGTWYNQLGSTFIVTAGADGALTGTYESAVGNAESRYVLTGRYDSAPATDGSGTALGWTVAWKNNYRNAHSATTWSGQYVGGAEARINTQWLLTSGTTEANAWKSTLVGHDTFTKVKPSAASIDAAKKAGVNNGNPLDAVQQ
# [7] = small-molecule binders of probe aInhba, primary screen, biochemical, small-molecule microarray, 635/667 nm fluorescence (AID 1148); settings: higher = more signal;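 also: score merges 667nm spot fluorescence with signal-to-noise for antibody binding to printed compounds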
# Torsin-1A (Homo sapiens) [8] = target: Torsin-1A (Homo sapiens) (UniProt O14656); assay: torsin A binders from cell lysate, primary screen, small-molecule microarray, wild-type, 635/667 nm (AID 1149); settings: COS7 hTOR1A-WT lysate, 635 nm fluorescence, higher = more signal
# Chain of Torsin-1A (Homo sapiens) (O14656 whole entry, looked up): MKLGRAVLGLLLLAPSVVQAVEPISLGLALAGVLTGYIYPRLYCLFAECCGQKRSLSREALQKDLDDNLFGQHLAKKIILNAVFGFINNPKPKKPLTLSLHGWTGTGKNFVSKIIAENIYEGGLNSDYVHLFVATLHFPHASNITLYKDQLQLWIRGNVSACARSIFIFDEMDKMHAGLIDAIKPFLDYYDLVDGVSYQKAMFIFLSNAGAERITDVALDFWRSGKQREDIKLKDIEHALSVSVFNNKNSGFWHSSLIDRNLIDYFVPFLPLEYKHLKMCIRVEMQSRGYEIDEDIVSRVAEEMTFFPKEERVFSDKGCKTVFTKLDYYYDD
# Torsin-1A (Homo sapiens) [9] = target: Torsin-1A (Homo sapiens) (UniProt O14656); assay: small-molecule binders of mutant TOR1A in lysate, primary screen, cell lysate, small-molecule microarray, COS7 lysate, 635/667 nm fluorescence (AID 1150); settings: COS7 hTOR1A mutant lysate, 635 nm fluorescence, higher = more signal;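 also: score pools 667 nm emission and signal to noise measuring lysate protein binding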
# [10] = tested on: Sonic hedgehog protein (Shh); assay: small-molecule binders of Shh protein, primary screen, biochemical, small-molecule microarray, 635/667 nm fluorescence (AID 1151); settings: small-molecule microarray binding, 635 nm fluorescence; higher = more signal;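 also: Shh protein binding to compounds spotted on small-molecule microarray slides; score combines spot fluorescence intensity with signal-to-noise across triplicate slides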
Structure (SMILES),composite z-score [1],z-score [2],z-score [3],z-score [4],z-score [5],composite z-score [6],composite z-score [7],composite z-score (Torsin-1A (Homo sapiens) [8]),composite z-score (Torsin-1A (Homo sapiens) [9]),composite z-score [10]
CCOC(=O)C[C@H]1[C@H](OC(=O)c2ccc(-c3ccccc3)cc2)[C@@H](NC(=O)c2ccc(-c3ccccc3)cc2)c2cc(OCCCO)ccc2N1C(=O)Cc1ccc(OC)cc1,0.0386,-0.477 (inactive),-0.402 (inactive),-0.448 (inactive),-0.494 (inactive),0.745,0.0301,-0.205,0.119,-0.195
CC(=O)Nc1cc(Br)ccc1C(=O)O,-0.129,0.0092 (inactive),0.307 (inactive),-0.141 (inactive),0.151 (inactive),0.254,0.0658,1.46,0.0517,-0.402
COCC(=C=CC[C@H](O)c1ccc(OCCO)cc1)C[C@H](O)c1cc(Cl)cc(Cl)c1O,0.635,-7.94 (inactive),-0.984 (inactive),11.1 (active),0.96 (inactive),0.169,0.0849,1.06,0.3,2.26
C=CCC(OC(C)=O)[C@@H]1[C@@H](N(Cc2cccc3ccccc23)C(=O)c2cccc3ccccc23)c2cc(OCCCO)ccc2N1C(=O)c1ccc2ccccc2n1 (stereo not given in full),-0.0721,-1.66 (inactive),0.603 (inactive),0.265 (inactive),0.446 (inactive),0.193,-0.0791,-0.309,-0.297,0.832
COc1ccc(CCNC(=O)[C@@]2(Sc3ccc(C)cc3)CC(=O)N(Cc3ccccc3Cl)[C@@H]2c2ccc(CO)cc2I)cc1,-0.234,-2.2 (inactive),0.0319 (inactive),0.569 (inactive),1.12 (inactive),-0.539,0.12,-0.794,-0.491,0.153
C=CCOC(=O)[C@@H]1[C@H]2C(=O)O[C@H](c3ccccc3)[C@H](c3ccccc3)N2[C@H](c2ccc(OCCOC(=O)[C@@H]3C[C@@H]4C(=O)N[C@@H](Cc5ccccc5)C(=O)N4[C@@H]3c3cccc(OCCO)c3)cc2)[C@@]12C(=O)Nc1ccc(I)cc12,0.867,-0.166 (inactive),-0.525 (inactive),-1.08 (inactive),0.0071 (inactive),-0.184,0.35,1.3,0.731,2.16
CCOC(=O)C[C@H]1[C@H](OC(=O)c2ccc(C(=O)c3ccccc3)cc2)[C@@H](NC(=O)C2CCCCC2)c2cc(OCCCO)ccc2N1C(=O)c1ccccc1,0.177,-0.361 (inactive),0.441 (inactive),2.06 (inactive),-0.0298 (inactive),0.767,0.58,0.342,0.358,1.31
CC(C)C(=C=CC[C@H](O)c1ccccc1OCCO)C[C@H](O)c1ccccn1,0.257,-0.667 (inactive),-0.0531 (inactive),4.99 (inactive),0.0622 (inactive),-0.199,-0.0205,0.635,1.59,1.63
CC(C)C(=C=CC[C@H](O)c1cccc(OCCO)c1)C[C@H](O)COCc1ccccc1,0.148,-0.33 (inactive),-0.457 (inactive),1.82 (inactive),0.526 (inactive),1.24,0.167,1.03,0.33,2.09
CCN(CC)c1ccc(N2CC=CC34O[C@@H]5/C=C\CCCOC(=O)C5[C@H]3C(=O)N(C(CO)C(C)C)[C@@H]4C2=O)cc1 (stereo not given in full),-0.297,-0.245 (inactive),2.75 (inactive),-0.0939 (inactive),0.119 (inactive),-0.819,-0.128,0.006,-1.2,0.0008
CS(=O)(=O)CCOC(=O)C1=CC(c2ccc(CO)cc2)=CC(C2CC2)N(Cc2cc3c(cc2Br)OCO3)C=C1C(=O)OCCS(C)(=O)=O (stereo not given),0.377,-3.38 (inactive),-0.992 (inactive),5.81 (inactive),-2.41 (inactive),1.54,-0.0645,0.0194,1.45,0.595
Cc1cc(C)cc(N2C(=O)CS(=O)(=O)C2c2cccc([N+](=O)[O-])c2)c1 (stereo not given),0.223,-2.18 (inactive),-0.527 (inactive),-0.0243 (inactive),-0.494 (inactive),1.26,0.952,0.513,0.897,0.659
COC(=O)[C@]1(Cc2ccccc2N=[N+]=[N-])N=C(c2ccc(OCCCO)cc2)O[C@@H]1c1ccccc1N=[N+]=[N-],-0.104,-5.35 (inactive),0.337 (inactive),2.85 (inactive),-1.04 (inactive),0.105,-0.0762,-1.45,0.283,0.765
COC(=O)c1ccc(C(O)C2C=CC3C(=O)N(C)C(=O)C3N2NC(=O)OC(C)(C)C)o1 (stereo not given),0.565,0.534 (inactive),0.212 (inactive),1 (inactive),0.323 (inactive),0.367,-0.128,0.649,1.5,0.112
C=C(COC)C(=O)CC[C@@H](OC(=O)c1cccnc1)c1ccc(CO)o1,0.345,-0.336 (inactive),-0.0359 (inactive),0.611 (inactive),0.114 (inactive),-0.022,-0.0675,0.247,-0.332,1.6
COc1ccc([Si](C)(C)[C@H]2[C@H](CC(=O)N(CCO)Cc3ccccc3)O[C@@]3(C(=O)N(Cc4cccc(N5CCC5=O)c4)c4ccccc43)[C@@H]2C)cc1,0.526,-6.85 (inactive),-0.216 (inactive),0.469 (inactive),-0.854 (inactive),0.0587,-0.0221,0.795,0.278,2.05
COC(=O)C[C@H]1O[C@]2(C(=O)N(Cc3ccccc3)c3ccc(NC(C)=O)cc32)[C@@H](C)[C@@H]1[Si](C)(C)c1ccc(OC)cc1,0.0998,-0.796 (inactive),0.695 (inactive),1.84 (inactive),-0.792 (inactive),0.174,-0.251,-0.0471,0.033,0.978
COc1ccc(CCN2C(=O)[C@@]3(Cc4ccccc42)c2ccccc2C(=O)N(Cc2ccccc2Cl)[C@H]3c2ccc(CO)cc2)cc1,-0.0887,-1.7 (inactive),-0.456 (inactive),0.558 (inactive),0.131 (inactive),-0.343,-0.0403,-0.921,-0.77,-0.801
CCC(CC)C(O)C1C=CC2C(=O)N(c3ccccc3)C(=O)C2N1Nc1ccc(C#N)cc1 (stereo not given),0.658,0.625 (inactive),-0.939 (inactive),1.01 (inactive),0.435 (inactive),1.24,0.75,0.223,0.775,-0.41
COC(=O)[C@@]1(Cc2ccccc2)[C@H]2c3cc(C(=O)N(C)C)n(Cc4c(-c5ccccc5)noc4C)c3C[C@H]2CN1C(=O)c1ccccc1,0.235,-2.2 (inactive),-0.0247 (inactive),0.201 (inactive),-0.732 (inactive),1.47,0.308,0.301,0.584,-0.141
O=C1C2C=CC(C(O)c3ccc(B(O)O)cc3)N(Nc3ccccc3)C2C(=O)N1c1ccccc1 (stereo not given),-0.0341,-2.7 (inactive),-1.06 (inactive),0.24 (inactive),1.11 (inactive),0.471,-0.0797,-0.138,-0.724,-0.661
[N-]=[N+]=NCc1ccccc1C[C@]1(C(=O)NCCN2CCOCC2)N=C(c2ccc(OCCCO)cc2)O[C@H]1c1ccccc1N=[N+]=[N-],0.152,-3.01 (inactive),-0.446 (inactive),1.65 (inactive),-0.891 (inactive),1.05,0.279,0.304,0.283,-0.0478
O=C1[C@]2(CO)C=C(Br)[C@@H](C[C@@H]2c2ccccc2)[C@@]12CO2,-0.165,-0.296 (inactive),-0.547 (inactive),1.12 (inactive),3.94 (inactive),1.26,-0.237,-0.619,0.0294,0.344
CC(C)c1ccc(NN2C(C(O)c3ccc(N(C)C)cc3)C=CC3C(=O)N(c4ccccc4)C(=O)C32)cc1 (stereo not given),0.125,-1.1 (inactive),-0.666 (inactive),-0.133 (inactive),0.856 (inactive),1.76,0.268,0.074,0.658,-0.0206
O=C1O[C@@H](c2ccccc2)[C@@H](c2ccccc2)N2[C@@H](c3ccc(O)cc3)[C@]3(C(=O)Nc4ccc(C#CC5(O)CCCCCC5)cc43)[C@@H](C(=O)N3CCCCCCC3)[C@H]12,1.74,-2.41 (inactive),-1.55 (inactive),0.362 (inactive),-0.981 (inactive),3.13,1.67,2.71,2.35,2.27
COC(=O)c1ccc(C(O)C2C=CC3C(=O)N(c4ccccc4)C(=O)C3N2Nc2ccc(C#N)cc2)o1 (stereo not given),0.304,1.07 (inactive),-1.05 (inactive),1.4 (inactive),-0.22 (inactive),0.337,-0.0901,0.928,0.0721,-0.0224
CC1CC/C=C\[C@H]2OC34C=CCN(Cc5ccccc5)C(=O)[C@H]3N(CCCCCO)C(=O)[C@@H]4C2C(=O)O1 (stereo not given in full),0.008,0.398 (inactive),1.96 (inactive),1 (inactive),0.424 (inactive),-0.966,-0.242,-1.17,-1.4,-0.829
Cc1ccc(S[C@]2(C(=O)NC3CC3)CC(=O)N(Cc3ccccc3)[C@@H]2c2ccc(CO)cc2)cc1,-0.144,0.103 (inactive),0.396 (inactive),-0.295 (inactive),0.473 (inactive),-0.807,-0.0762,-0.559,-0.906,-0.863
COc1ccc(C#Cc2ccc3c(c2)[C@]2(C(=O)N3)[C@H](C(=O)NC[C@H](O)c3ccccc3)[C@H]3C(=O)O[C@H](c4ccccc4)[C@H](c4ccccc4)N3[C@@H]2c2ccccc2OCCO)cc1,0.0762,-5.79 (inactive),-0.494 (inactive),-0.463 (inactive),-0.336 (inactive),0.924,0.421,0.123,0.535,1.68
